PAFAH1B2 inh: blocks human PAF acetylhydrolase 1b catalytic subunit 2. actives 1.2% (n = 340,000). recombinant PAFAH1B2, FP-rhodamine activity probe, fluorescence polarization. inhibition, % at 3.39 µM. P68402. AID 492953;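 active = inhibition above the mean of all tested compounds plus 3 SD, cut at about 24% in these data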
Target sequence (P68402 whole entry, looked up): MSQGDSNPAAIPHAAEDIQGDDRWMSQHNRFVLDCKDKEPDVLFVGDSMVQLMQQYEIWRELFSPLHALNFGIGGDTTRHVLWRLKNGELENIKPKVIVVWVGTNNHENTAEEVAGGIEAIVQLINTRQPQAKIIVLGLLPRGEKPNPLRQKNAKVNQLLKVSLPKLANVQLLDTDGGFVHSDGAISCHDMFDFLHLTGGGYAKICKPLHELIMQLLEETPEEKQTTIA
eLon inh: inhibits E. coli Lon protease. AID 602123. actives 0.42% (n = 360,000). P0A9M0. purified E. coli Lon protease, fluorescence polarization. inhibition, % at 7.94 µM; in the data active = inhibition above about 13%, passing the limit was not always enough
PAFAH2 inh: inhibitors of human PAFAH2. recombinant PAFAH2, FP-rhodamine activity probe, fluorescence polarization. inhibition, % at 3.39 µM. Q99487. actives 0.99% (n = 340,000);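 active = inhibition above the mean over all tested compounds plus 3 SD, cut at about 30% in these data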;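 also: inhibitors block probe labeling of enzyme so polarization drops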
PAFAH1B3 inh: PAFAH1B3 (human) inhibition | Q15102 | recombinant PAFAH1B3, FP-rhodamine probe, fluorescence polarization | inhibition, % at 3.39 µM | actives 0.28% (n = 340,000) | AID 492972;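 active = inhibition above the screen-wide average of all tested compounds plus 3 SD, cut at about 25% in these data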
Target sequence (Q15102 whole entry, looked up): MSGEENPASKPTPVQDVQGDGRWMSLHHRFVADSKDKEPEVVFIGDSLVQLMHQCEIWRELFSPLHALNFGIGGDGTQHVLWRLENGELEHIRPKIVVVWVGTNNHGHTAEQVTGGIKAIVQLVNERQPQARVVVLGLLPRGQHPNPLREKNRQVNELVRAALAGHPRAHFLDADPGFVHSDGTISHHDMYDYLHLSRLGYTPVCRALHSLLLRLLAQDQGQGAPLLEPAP
Rin1-Abl PPI inh: human Rin1-Abl interaction inhibition | P00519+Q13671 | TR-FRET Rin1/Abl binding, biochemical | inhibition, % at 7.35 µM | actives 0.4% (n = 360,000); in the data active = inhibition above about 5%, passing the limit was not always enough
pPAFAH FP inh: inhibitors of human plasma PAF acetylhydrolase (pPAFAH); actives 1.5% (n = 330,000); Q13093; inhibition, % at 3.39 µM; recombinant pPAFAH, FP-rhodamine probe fluorescence polarization;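 active = inhibition above the mean inhibition across the screen plus 3 SD, cut at about 25% in these data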;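 also: inhibitors block binding of the rhodamine activity-based probe so polarization drops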
A number is an active result; n = inactive; x = no result given. An excerpt weighted towards active compounds, which were near 3.1% of everything screened.

SMILES | PAFAH1B2 inh | eLon inh | PAFAH2 inh | PAFAH1B3 inh | Rin1-Abl PPI inh | pPAFAH FP inh
CC(C)c1ccc(C(=O)COC(=O)C(O)c2ccccc2)cc1 (stereo unspecified) | n | n | n | n | n | 29
CCOc1ccccc1OCCCC(=O)NNC(=O)c1nn(C)c(=O)c2ccccc12 | n | n | n | n | n | n
COc1cc(N)c2ncccc2c1OC | n | n | n | n | n | x
CCCCN(Cc1nc2ccccc2c(=O)[nH]1)C(=O)c1nn(C)c(=O)c2ccccc12 | 42 | n | 81 | 76 | n | x
Cc1ccc(C(=O)NC2CC(C)(C)NC(C)(C)C2)cc1Cl | n | n | n | n | n | n
O=C(NCc1cccc(F)c1)c1cccc2c1C(=O)c1ccc(N3CCCC3)cc1S2(=O)=O | n | n | n | n | n | n
Cc1ccc(CCNS(=O)(=O)c2cc3c(cc2C)NC(=O)CO3)cc1 | 24 | n | n | n | n | n
Cc1ccc2c(c1)c1c(n2CC(O)CN2CCCCCC2)CCCC1 (stereo unspecified) | n | n | n | n | n | n
c1coc(CSSCc2ccco2)c1 | n | n | 50 | 30 | n | n
O=C1c2cccc3c(N4CCCCC4)ccc(c23)C(=O)N1c1ccccn1 | n | n | n | n | n | n
CCN(CC)S(=O)(=O)c1ccc(O)c(C(=O)OCC(=O)Nc2cc(C)c(C)cc2[N+](=O)[O-])c1 | n | n | n | n | n | n
Cc1nn(CC(=O)NCCCc2ccccc2)c(=O)c2cccn12 | n | n | n | n | n | n
COc1cc2c(cc1NC(=O)C(C)NCc1ccccc1)oc1ccccc12 (stereo unspecified) | n | n | n | n | n | 26
COc1cc(C=O)ccc1OC(=O)Nc1ccccc1 | n | n | n | n | n | n
CCOC(=O)N1CCC(N2C(=O)c3ccccc3C2Nc2ccc(S(=O)(=O)N3CCOCC3)cc2)CC1 (stereo unspecified) | n | n | n | n | 14 | n
Cc1csc(NC(=O)c2ccco2)c1C(=O)c1ccccc1 | n | n | n | n | n | 26
COc1ccc(NC(=O)COC(=O)CC2CC3CCC2C3)c([N+](=O)[O-])c1 (stereo unspecified) | n | n | 53.9 | n | n | 32.6
O=C(Nc1ccc2nc(-c3ccco3)c(-c3ccco3)nc2c1)N1CCCCCC1 | x | x | x | x | x | 69
COc1cc(-c2nc(-c3ccccc3)c(-c3cccs3)[nH]2)cc(OC)c1O | n | n | n | n | n | 32
CC(C)OC(=O)NC(c1ccccc1)C(Cl)(Cl)Cl (stereo unspecified) | 24 | n | n | n | n | n
O=C(COC(=O)c1ccccc1Br)NC1CCCCCCC1 | n | n | 86 | n | n | 32
O=C(N/N=C/c1cc(Cl)cc([N+](=O)[O-])c1O)NC12CC3CC(CC(C3)C1)C2 | 59 | n | 53 | n | n | n
Cc1ccc(S(=O)(=O)N2CCC(=O)N(C(COCc3ccc(Cl)cc3)Cc3ccccc3)CC2)cc1 (stereo unspecified) | 25 | n | n | n | n | n
C/C(N)=C(/C#N)C(=O)CSc1nnc(Nc2cccc(C)c2C)s1 | n | n | n | n | n | n
Cc1c(NC(=O)C(C)OC(=O)c2ccc([N+](=O)[O-])s2)c(=O)n(-c2ccccc2)n1C (stereo unspecified) | n | n | n | 33 | n | 30
SMILES | PAFAH1B2 inh | eLon inh | PAFAH2 inh | PAFAH1B3 inh | Rin1-Abl PPI inh | pPAFAH FP inh
COC(=O)c1ccc(C(=O)N2CCCC(Nc3ccc(C(C)C)cc3)C2)nc1 (stereo unspecified) | 25 | n | n | n | n | n
O=NN(C(=O)NCc1cccnc1)C1CCCCC1 | x | n | x | x | n | x
CC(=O)CCc1ccc(Oc2nc(-c3cccnc3)nc3ccccc23)cc1 | n | n | n | n | n | 25
O=C(O)c1[nH]c2ccc(Cl)cc2c1CC(=O)N1CCN(c2ccccc2)CC1 | 25 | n | n | n | n | n
CCCCCCSc1ccc([C@H]2N[C@@](C)(C(=O)OC)[C@H]3C(=O)N(C)C(=O)[C@@H]23)cc1 | n | n | n | n | n | n
NC(=O)CN1CCN(Cc2ccc3c(c2)OCO3)CC1 | n | n | n | n | n | n
Cc1cc(C)c2c(-n3cccc3)nn(C)c2n1 | n | n | n | n | n | n
CC(C)=CCC1=C(OCC(=O)O)C(=O)c2ccccc2C1=O | n | n | 35 | 57 | n | n
Cc1cc(C)c(OCC(=O)OCC(=O)NCC2CCCCC2)c(C)c1 | n | n | n | n | n | 31
Cc1ccsc1C(=O)OCC(=O)NCc1cccs1 | x | n | x | x | n | x
Cn1c(N)c(C(=O)CSc2nc(C3CC3)n(-c3ccccc3)n2)c(=O)[nH]c1=O | n | n | n | n | n | 32
Cc1c(Cl)cnc(NC(=O)COC(=O)C2CC3CCCC(C2)C3=O)c1Cl (stereo unspecified) | n | n | n | n | n | n
CC(=Nc1ccccc1)C1=C(O)C(Cc2cccc(F)c2)NC1=O (stereo unspecified) | x | n | x | x | n | x
COc1ccc(-c2sc3ccc(N4CCOCC4)cc3c2C#Cc2ccsc2)cc1 | n | n | n | n | n | 28
CCOc1ncccc1C(=O)OCC(=O)Nc1c(C)cc(C)cc1C | n | n | 34 | n | n | 26
O=C1NC[C@H](CCCCN2C[C@H](Cc3ccccc3)N(CCC3CCCCC3)C(=O)C2=O)N(CC2CCCCC2)C1=O | x | n | x | x | x | x
O=C(O)c1ccc(N2N=C(c3ccccc3)CC2c2ccccc2)cc1 (stereo unspecified) | n | n | n | n | n | 32
Cc1cc(C)cc(N(CC(=O)Nc2ccc(C)cc2Cl)S(=O)(=O)c2c(C)[nH]c(=O)[nH]c2=O)c1 | n | n | n | n | n | n
CCCCNC(=S)N(CCCO)Cc1cc2cc3c(cc2[nH]c1=O)OCO3 | x | n | x | x | n | x
O=C(Nc1ccon1)c1nc[nH]c1C(=O)N1CCN(c2ccccc2)CC1 | n | n | n | n | n | n
O=C(NCc1cc(C(F)(F)F)cc(C(F)(F)F)c1)C1CC(c2c(Cl)cccc2Cl)=NO1 (stereo unspecified) | n | n | n | n | n | n
Cc1ccc(NC(=O)O/N=C/c2ccc(N(C)C)cc2)cc1 | n | n | n | n | n | n
Cc1ccc(SCCNC(=O)c2ccccc2)cc1 | 27 | n | n | n | n | n
Cn1c(=O)[nH]c(=O)c2c1nc(NC1CCCC1)n2Cc1ccccc1 | n | n | n | n | n | n
O=C(CCc1ccccc1)Nc1cc2c3c(c1)CC(=O)N3CCC2 | n | n | n | n | n | n
CCC(C)NS(=O)(=O)c1ccc(S(=O)(=O)N(CC(=O)Nc2ccccc2)CC2CCCO2)cc1 (stereo unspecified) | n | n | n | n | n | 31
O=C(NNS(=O)(=O)c1ccc2ccccc2c1)c1cc(-c2ccccn2)nc2ccccc12 | 26 | n | n | n | n | n
O=C(NCCc1ccc(F)cc1)c1cccc2c1C(=O)c1ccc(N3CCC(Cc4ccccc4)CC3)cc1S2(=O)=O | n | 29 | n | n | n | n

Screening results as filed in PubChem.
